Measured values taken from ChEMBL document CHEMBL3433997, “St. Jude Leishmania screening dataset” (2016).

Legend:
Format in all cases: functional
[1] = target: Solute carrier family 2, facilitated glucose transporter member 1 (Homo sapiens) (UniProt P11166); assay: ST_JUDE_LEISH: Cytotoxicity at 2uM final concentration against transgenic Leishmania Mexicana promastigotes LmGLUT1 that are glucose transport deficient and complemented with the human glucose transporter GLUT1. Activity is measured by DNA content using SYBR green in vitro
[2] = target: Hexose transporter 1 (Plasmodium falciparum) (UniProt O97467); assay: ST_JUDE_LEISH: Cytotoxicity at 2uM final concentration against transgenic Leishmania Mexicana promastigotes LmPfHT that are glucose transport deficient and complemented with the Plasmodium falciparum hexose transporter. Activity is measured by DNA content using SYBR green in vitro
[3] = target: Glucose transporter (Leishmania mexicana) (UniProt O61059); assay: ST_JUDE_LEISH: Cytotoxicity at 2uM final concentration against transgenic Leishmania Mexicana promastigotes LmGT2 that are glucose transport deficient and complemented with the L. Mexicana glucose transporter 2. Activity is measured by DNA content using SYBR green in vitro

Chain of Solute carrier family 2, facilitated glucose transporter member 1 (Homo sapiens) (P11166 whole entry): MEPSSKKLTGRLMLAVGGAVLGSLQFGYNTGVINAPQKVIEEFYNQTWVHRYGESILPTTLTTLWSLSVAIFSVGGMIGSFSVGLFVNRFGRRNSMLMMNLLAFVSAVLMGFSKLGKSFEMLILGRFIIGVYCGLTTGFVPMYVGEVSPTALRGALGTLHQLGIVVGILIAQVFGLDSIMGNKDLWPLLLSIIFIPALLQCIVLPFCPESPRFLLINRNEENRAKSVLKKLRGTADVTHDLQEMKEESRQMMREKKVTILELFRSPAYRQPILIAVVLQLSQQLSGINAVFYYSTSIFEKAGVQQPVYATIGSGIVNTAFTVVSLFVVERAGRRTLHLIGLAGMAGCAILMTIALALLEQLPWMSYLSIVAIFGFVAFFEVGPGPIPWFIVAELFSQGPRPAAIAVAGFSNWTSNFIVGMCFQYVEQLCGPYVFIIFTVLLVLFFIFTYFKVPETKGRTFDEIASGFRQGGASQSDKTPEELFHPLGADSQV

SMILES: CC(C)c1ccc(C(NC(=O)C2CCCCC2)c2ccc3cccnc3c2O)cc1 (stereo unspecified)
- inhibition [1]: -0.43%
- inhibition [2]: -0.57%
- inhibition [3]: -1%

SMILES: CCCCCn1c(Sc2ccc(C#N)c([N+](=O)[O-])c2)nnc1-c1ccc(OC)cc1
- inhibition [1]: 9.26%
- inhibition [2]: 6%
- inhibition [3]: 4.8%

SMILES: O=C(c1ccco1)N1CCN(c2nc(-c3ccc(Cl)cc3)nc3ccccc23)CC1
- inhibition [1]: 6.35%
- inhibition [2]: 1.81%
- inhibition [3]: 4.42%

SMILES: Cc1cc(=NN=Cc2ccccc2F)c2cc(F)ccc2[nH]1
- inhibition [1]: 1.79%
- inhibition [2]: 3.14%
- inhibition [3]: 0.82%

SMILES: N#Cc1cccc(NC(=O)C2=C(CCc3ccc4c(c3)OCO4)NC(=O)NC2c2cccc(C#N)c2)c1 (stereo unspecified)
- inhibition [1]: -0.43%
- inhibition [2]: 0.52%
- inhibition [3]: -0.7%

SMILES: O=C(NCc1ccc(F)cc1)Nc1ccc(-c2ccc(-c3nc4ccccc4[nH]3)cc2)cc1
- inhibition [1]: 1.28%
- inhibition [2]: -0.46%
- inhibition [3]: 0.75%

SMILES: Cc1nn(C2CCS(=O)(=O)C2)c(C)c1C1Nc2ccccc2C(=O)N1Cc1ccc2c(c1)OCO2 (stereo unspecified)
- inhibition [1]: -0.66%
- inhibition [2]: -0.19%
- inhibition [3]: -1.17%

SMILES: N#CCCn1nc(-c2ccc(Cl)cc2)c2c(c1=O)CCCC2
- inhibition [1]: 0.21%
- inhibition [2]: 1.16%
- inhibition [3]: 1.01%

SMILES: O=C(/C=C/c1ccc(Cl)c(Cl)c1)NCCCCCN1CCC(NC(=O)NC2CCCCC2)CC1
- inhibition [1]: 1.02%
- inhibition [2]: 0.4%
- inhibition [3]: 1.22%

SMILES: CCN1CCC(N(Cc2ccc(-c3ccc(C(F)(F)F)cc3)cc2)C(=O)Cn2c(CCc3cccc(F)c3F)cc(=O)c3ccccc32)CC1
- inhibition [1]: -0.63%
- inhibition [2]: -0.01%
- inhibition [3]: -2.06%

SMILES: OC(CNCc1cccc(Oc2ccc(Cl)cc2)c1)c1cccc(C(F)(F)F)c1 (stereo unspecified)
- inhibition [1]: 1.7%
- inhibition [2]: 1.81%
- inhibition [3]: -0.71%

SMILES: Cc1ccc(N2C(N)=NC(N)=NC2c2ccccc2)cc1 (stereo unspecified)
- inhibition [1]: 2.79%
- inhibition [2]: 2.24%
- inhibition [3]: 2.13%
